# CYP2C19 inhib: inhibitors of human CYP2C19; P33261; CYP2C19 Supersomes, luciferin-H EGE luminescence, 30 min; inhibition, % at 5 µM; 21% of 96,000 active; AID 778;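 active = CYP2C19 inhibition above a set limit at 5 µM in the primary screen, cut at about 50% in these data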;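 note: plate controls were negative control wells for no effect and 2.5 mM tranylcypromine positive control for full effect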
# CYP2C9 inh: inhibitors of human CYP2C9; CYP2C9 Supersomes, luciferin-H conversion, luminescence; inhibition, % at 5 µM; 20% of 96,000 active; P11712;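 active = blocking of liver enzyme CYP2C9 beyond about 50% at 5 µM, limit read from the data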
# Target sequence (P11712 whole entry, looked up): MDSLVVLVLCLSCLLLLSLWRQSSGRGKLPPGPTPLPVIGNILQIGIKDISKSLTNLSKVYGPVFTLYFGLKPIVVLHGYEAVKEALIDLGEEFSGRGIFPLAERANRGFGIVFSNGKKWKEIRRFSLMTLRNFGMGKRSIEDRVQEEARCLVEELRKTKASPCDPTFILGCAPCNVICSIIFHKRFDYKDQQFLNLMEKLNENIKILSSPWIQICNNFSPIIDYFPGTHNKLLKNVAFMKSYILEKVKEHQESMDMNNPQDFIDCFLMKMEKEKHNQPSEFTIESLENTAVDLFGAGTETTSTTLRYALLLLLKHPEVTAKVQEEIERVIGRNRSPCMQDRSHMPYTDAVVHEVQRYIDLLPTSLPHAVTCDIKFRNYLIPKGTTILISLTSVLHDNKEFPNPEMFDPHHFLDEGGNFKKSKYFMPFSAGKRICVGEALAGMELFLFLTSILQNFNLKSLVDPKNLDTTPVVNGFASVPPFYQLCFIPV
# CYP2C9 act: increases human cytochrome P450 2C9 activity; P11712; recombinant CYP2C9, luciferin-H conversion, luminescence; hits give high values; factor 1 = untreated enzyme, 0 = blocked; activation factor at 5 µM; 1.4% of 96,000 active; AID 1024;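 active = activation factor of 2 or more for CYP2C9 at a 5 µM dose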;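 note: 0 = sulfaphenazole-blocked wells and 1 = vehicle-only wells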
# Cav3 T inh: inhibitors of human Cav3.2 T-type calcium channel. O95180. Cav3.2-expressing cells, Fluo-4 calcium fluorescence FDSS; hits give low values. B-score at 10 µM. 4% of 100,000 active. AID 449739;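 active = single-dose well whose peak fluorescence ratio is a statistical outlier from its plate by either plate-standardised score or position-corrected B-score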
# CYP2C19 activ: cytochrome P450 2C19 (human) activation. P33261. recombinant CYP2C19, luciferin-H EGE luminescence; hits give high values; 0 = fully inhibited enzyme, 1 = untreated enzyme. activation factor at 5 µM. 96,000 tested, under 10 active. AID 1025;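 active = activation factor of at least 2 at 5 µM in the primary screen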;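 note: 0 = wells with 2.5 mM tranylcypromine and 1 = vehicle-only wells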
# The depositor's hits bear a star; x = no result shown. Most compounds without a hit are left out; they make up all but 27% or so of the library.
SMILES,CYP2C19 inhib,CYP2C9 inh,CYP2C9 act,Cav3 T inh,CYP2C19 activ
Cc1cc(C(=O)CSc2ccc(Cl)cc2)cc(C)c1OC(=S)N(C)C,44,67*,0.3,-2.5,0.6
CCOC(=O)C[C@H]1c2ccc(C(F)(F)F)cc2S(=O)(=O)N1c1cccc(OC)c1,x,x,x,-1.2,x
C=C1c2ccccc2S(=O)(=O)N(Cc2ccccc2)C1COCc1ccccc1 (stereo not given),x,x,x,-2.2,x
COc1ccc(OC)c(CCNC(=O)CS(=O)(=O)Cc2nc(-c3ccc(C)cc3)oc2C)c1,54*,66*,0.3,-5.9*,0.5
O=C(OCC(=O)N1CCN(C(=O)c2ccco2)CC1)c1cc(-c2ccc(Cl)c(Cl)c2Cl)nc2ccccc12,40,69*,0.3,-3,0.6
O=C(C1CCC1)N1CCc2cc(S(=O)(=O)NCCN3CCN(c4ccccc4F)CC3)ccc21,48,59*,0.4,-3.2,0.5
CCOC(=O)CN1C(=O)C(Sc2n[nH]c(-c3ccccc3)n2)CCc2ccccc21 (stereo not given),89*,93*,0.1,-2.3,0.1
Cn1c(=O)c2c(nc(NCCO)n2CCc2ccccc2)n(C)c1=O,25,9,0.9,-0.0063,0.8
Cc1ccc(Nc2nc3nonc3nc2N(C)C)cc1,14,5,1,0.2,0.9
CCCNc1nc(N)nc(-c2cc(Cl)ccc2OC)n1,74*,26,0.7,-0.57,0.3
O=C(NCCc1cccc(Cl)c1)c1cccnc1,40,-2,1,-1,0.6
Cc1cccc(N(C(=O)CCC(=O)Nc2cccnc2)C(C(=O)NC2CCCC2)c2ccncc2)c1 (stereo not given),x,x,x,0.98,x
CCC(C)c1ccc(Nc2ncccc2C#N)cc1 (stereo not given),8,24,0.8,-1.4,0.9
CC(C)CC(=O)n1sc(NC(=O)c2ccccc2)nc1=O,-16,34,0.7,-0.84,1.2
N#Cc1c(SCc2cccc(Cl)c2)sc(C(=O)c2ccccc2)c1N,81*,89*,0.1,-1.9,0.2
COc1ccc2nc(C)c(C(=O)OCCN(C)C)cc2c1,-8,1,1,x,1.1
CCOC(=O)CSc1nc2ccccc2c(=O)n1NC(=O)c1ccccc1,2,67*,0.3,0.73,1
On1onc2c3cc(-c4ccccc4)nc3ccc21,25,65*,0.3,x,0.8
Cc1nc2nc(-c3ccco3)[nH]n2c(=O)c1C,-2,12,0.9,0.059,1
COc1ccc(S(=O)(=O)CCC(=O)NCCc2ccc(Cl)cc2)cc1,71*,71*,0.3,-0.7,0.3
CCOC(=O)N1CCN(C(=O)COc2ccc(S(=O)(=O)NCc3ccccc3)cc2)CC1,-4,20,0.8,0.44,1
N#CC1(c2ccccc2)CCC(=NO)CC1 (stereo not given),37,19,0.8,x,0.6
CCCn1c2ccc(/C(C)=N\O)cc2c2cc(/C(C)=N/O)ccc21,-8,0,1,0.22,1.1
O=C(O)c1ccc(CN2C(=O)c3ccccc3S2(=O)=O)cc1,-10,-6,1.1,0.59,1.1
O=C(CN(C(=O)CCC(=O)Nc1nccs1)c1cccc(F)c1)NCC1CCCO1 (stereo not given),31,19,0.8,-0.16,0.7
SMILES,CYP2C19 inhib,CYP2C9 inh,CYP2C9 act,Cav3 T inh,CYP2C19 activ
CCOc1ccccc1C1CC(c2ccc(F)cc2)Nc2nc(N)nn21 (stereo not given),65*,24,0.8,0.93,0.3
O=C(CC1N=C2c3ccccc3N=C(SCc3ccc(Cl)cc3)N2C1=O)NCc1ccco1 (stereo not given),5,72*,0.3,-3.3,0.9
Clc1ccccc1COc1ccccc1-c1nnco1,27,50*,0.5,-0.57,0.7
CC(OC1=CC(=O)CCC1)C(=O)c1ccccc1 (stereo not given),6,2,1,0.11,0.9
CCC1CCCCN1S(=O)(=O)c1ccc2c(c1)CCN2C(=O)C1CCC1 (stereo not given),28,52*,0.5,-1.4,0.7
COc1ccc(C2=NN(CN3C(=O)C(=O)c4ccccc43)C(c3ccc(C)cc3)C2)cc1 (stereo not given),51*,76*,0.2,-0.52,0.5
CC(C)CNC(=S)NC1CC2CCC(C1)N2Cc1ccccc1 (stereo not given),x,x,x,0.036,x
C=C(C)Cn1c(N2CCC(Cc3ccccc3)CC2)nc2c1c(=O)[nH]c(=O)n2C,x,x,x,-4*,x
Cn1nc(-c2ccc(C(=O)Nc3cccc(Cl)c3)cc2)c2ccccc2c1=O,51*,40,0.6,0.44,0.5
CCCCSc1nc(NCc2ccco2)c2c3c(sc2n1)COC(C)(C)C3,11,46,0.5,-5.7*,0.9
COc1ccc(-c2cc(OC(=O)c3ccc(F)cc3)c3c(C)oc(C)c3c(=O)c2)cc1,0,56*,0.4,-0.67,1
CSc1ccc(-c2nnn(CC(=O)NCc3ccccc3)n2)cc1,34,33,0.7,-0.91,0.7
O=S(=O)(c1cccs1)N1CN(Cc2cccs2)c2nc3ccccc3nc21,93*,79*,0.2,-1.5,0.1
COC(=O)c1c(C)[nH]c(C(=O)COC(=O)Cc2ccc3c(c2)OCCO3)c1C,20,81*,0.2,-2,0.8
N#Cc1cccc(NC(=O)Nc2cccs2)c1,42,84*,0.2,-0.39,0.6
CCS(=O)(=O)N1CCCC(C(=O)NCCCN2CCCC2=O)C1 (stereo not given),-6,-6,1.1,0.65,1.1
Cc1nonc1NC(=O)OC1CCCCC1,17,3,1,0.82,0.8
COc1cccc(C(=O)CSc2nnnn2C)c1,72*,1,1,0.53,0.3
Cc1ccccc1/C=c1\s/c(=C\C(=O)C(C)(C)C)[nH]c1=O,1,9,0.9,-1.1,1
COc1ccc2c(-c3ccccc3)cc(N3CCOCC3)nc2c1,-1,24,0.8,-0.19,1
O=S(=O)(Nc1ccccn1)c1ccc(Cl)cc1,32,-46,1.5,0.8,0.7
CCOc1ccccc1OCC(=O)Nc1nnc(C)s1,-5,6,0.9,0.14,1.1
O=C(CN(C1CCCCC1)S(=O)(=O)c1ccccc1)NCc1cccnc1,x,x,x,-0.71,x
CC1(C)CC(C)(O)P(=O)(c2ccccc2)O1 (stereo not given),0,-26,1.3,0.58,1
O=c1[nH]c(CSc2nnc(-c3cccnc3)n2C2CCCCC2)nc2ccccc12,62*,7,0.9,x,0.4
CCOc1cc(/C=C2\C(=O)N(Cc3ccc(C)cc3)C(C)=C2C(=O)OC)ccc1O,40,83*,0.2,1.1,0.6
CCN(CC)C(=O)CSc1nc(N)c2c3c(sc2n1)CC(C)CC3 (stereo not given),56*,54*,0.5,0.5,0.4
CCCCC(=O)N/N=C/c1ccc(Sc2cccc3cccnc23)o1,47,57*,0.4,-1.2,0.5
O=C1c2ccccc2C(O)N1Cc1ccc2c(c1)OCO2 (stereo not given),83*,3,1,0.55,0.2

# Screens (PubChem)
